Experimental data from PubChem BioAssay (EPA / NIEHS).
Activity calls are given as the source filed them. How the source made its calls: active means hit-call score of the fitted dose curve at least 0.9, where 1 is the maximum; inactive means score below 0.9.

Columns and labels:
Settings in all cases: mRNA level, 48 h; actives raise or lower the signal
[1] = read-out: Tumor necrosis factor receptor superfamily member 6 (Homo sapiens) (UniProt P25445); experiment: LTEA_HepaRG_FAS: Life Technologies and Expression Analysis (LTEA) Assay for Fas cell surface death receptor (FAS) using HepaRG (AID 2283447)
Method in brief: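 FAS transcript level was measured by TaqMan qRT-PCR against three housekeeping genes after 48 h chemical exposure. Cells were HepaRG, 0.5% DMSO vehicle, with a top concentration of 100 uM and half-log dilutions over eight points, in duplicate.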

[2] = read-out: Fatty acid synthase (Homo sapiens) (UniProt P49327); experiment: LTEA_HepaRG_FASN: Life Technologies and Expression Analysis (LTEA) Assay for Fatty Acid Synthase (FASN) using HepaRG (AID 2283448)
Method in brief: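 Differentiated human HepaRG cells were exposed for 48 h in serum-free induction medium to eight half-log concentrations up to 100 uM in 0.5% DMSO, in duplicate. FASN mRNA was quantified by TaqMan qRT-PCR, normalized to ACTB/GAPDH/POLR2A, and fitted bidirectionally against DMSO.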

[3] = read-out: Cyclin D2 (CCND2), CCND2 (gene 894); experiment: LTEA_HepaRG_CCND2: Life Technologies and Expression Analysis (LTEA) Assay for Cyclin D2 (CCND2) using HepaRG (AID 2283449)
Method in brief: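 Read-out is CCND2 mRNA level measured by qRT-PCR in human HepaRG liver cells and normalised to three housekeeping genes. Chemicals were applied for 48 h at up to 100 uM, with gain or loss fitted relative to 0.5% DMSO.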

[4] = read-out: Cyclin Dependent Kinase Inhibitor 1A (CDKN1A), CDKN1A (gene 1026); experiment: LTEA_HepaRG_CDKN1A: Life Technologies and Expression Analysis (LTEA) Assay for Cyclin Dependent Kinase Inhibitor 1A (CDKN1A) using HepaRG (AID 2283450)
Method in brief: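 HepaRG, 48 h dosing, 8-pt half-log series from 100 uM top, 0.5% DMSO vehicle, duplicates. Readout: TaqMan qRT-PCR of CDKN1A transcript, housekeeping-normalized (ACTB, GAPDH, POLR2A). Up/down curve fit relative to DMSO.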

[5] = read-out: catalase (CAT), CAT (gene 847); experiment: LTEA_HepaRG_CAT: Life Technologies and Expression Analysis (LTEA) Assay for catalase (CAT) using HepaRG (AID 2283452)
Method in brief: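 Expression of CAT was quantified by TaqMan qRT-PCR with ACTB/GAPDH/POLR2A normalization after 48 h chemical exposure of HepaRG. Eight-point half-log series, top 100 uM, in 0.5% DMSO; gain or loss fitted against vehicle.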

[6] = read-out: flavin-containing dimethylaniline monooxygenases 3 (FMO3), FMO3 (gene 2328); experiment: LTEA_HepaRG_FMO3: Life Technologies and Expression Analysis (LTEA) Assay for flavin-containing dimethylaniline monooxygenases 3 (FMO3) using HepaRG (AID 2283453)
Method in brief: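 HepaRG, 48 h exposure, 8-pt half-log series from 100 uM, 0.5% DMSO vehicle, duplicates; FMO3 transcript by Fluidigm TaqMan qRT-PCR, housekeeping-normalized; gain/loss fit vs DMSO.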

[7] = read-out: Cytochrome P450 (CYP1A1), CYP1A1 (gene 1543); experiment: LTEA_HepaRG_CYP1A1: Life Technologies and Expression Analysis (LTEA) Assay for Cytochrome P450 (CYP1A1) using HepaRG (AID 2283454)
Method in brief: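 qRT-PCR read-out: CYP1A1 transcript normalized to three housekeeping genes, fitted bidirectionally against 0.5% DMSO vehicle baseline. Human HepaRG cells, 48 h chemical exposure, 8-point half-log series topping at 100 uM.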

[8] = read-out: CFLAR gene, CFLAR (gene 8837); experiment: LTEA_HepaRG_CFLAR: Life Technologies and Expression Analysis (LTEA) Assay for CFLAR gene using HepaRG (AID 2283455)
Method in brief: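 HepaRG, 48 h exposure, 8-pt conc-response (100 uM top, half-log), 0.5% DMSO vehicle, duplicates. CFLAR expression by qRT-PCR; ACTB/GAPDH/POLR2A normalization; gain or loss fit vs DMSO baseline.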

[9] = read-out: Forkhead box O1 (FOXO1), FOXO1 (gene 2308); experiment: LTEA_HepaRG_FOXO1: Life Technologies and Expression Analysis (LTEA) Assay for Forkhead box O1 (FOXO1) using HepaRG (AID 2283456)
Method in brief: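 Readout is FOXO1 transcript level by multiplexed qRT-PCR against three housekeeping genes, curve-fitted in both directions relative to 0.5% DMSO vehicle. Human HepaRG cultures received chemicals for 48 h, up to 100 uM in half-log steps.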

[10] = read-out: growth arrest and DNA damage 45 (GADD45A), GADD45A (gene 1647); experiment: LTEA_HepaRG_GADD45A: Life Technologies and Expression Analysis (LTEA) Assay for growth arrest and DNA damage 45 (GADD45A) using HepaRG (AID 2283458)
Method in brief: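 Differentiated HepaRG cells were exposed in duplicate for 48 h in serum-free induction medium to 8-point half-log concentrations up to 100 uM in 0.5% DMSO. GADD45A mRNA was measured by TaqMan qRT-PCR, normalized to ACTB, GAPDH and POLR2A, with bidirectional fitting versus DMSO.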

[11] = read-out: Forkhead box O3 (FOXO3), FOXO3 (gene 2309); experiment: LTEA_HepaRG_FOXO3: Life Technologies and Expression Analysis (LTEA) Assay for Forkhead box O3 (FOXO3) using HepaRG (AID 2283459)
Method in brief: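 HepaRG, 48 h post-dose; 8 conc., half-log from 100 uM, 0.5% DMSO, duplicates; serum-free induction medium. Readout: FOXO3 mRNA, TaqMan qRT-PCR, housekeeping-normalized. Bidirectional curve fit vs DMSO baseline.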

[12] = read-out: ABC Transporter (ABCB1), ABCB1 (gene 5243); experiment: LTEA_HepaRG_ABCB1: Life Technologies and Expression Analysis (LTEA) Assay for ABC Transporter (ABCB1) using HepaRG (AID 2283460)
Method in brief: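 Expression of ABCB1 was quantified by qRT-PCR against three housekeeping genes after human HepaRG cultures received test chemicals for 48 hours. Concentrations spanned eight half-log steps topping at 100 uM in 0.5% DMSO; gain or loss of signal was fitted relative to vehicle.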

[13] = read-out: growth arrest and DNA damage 45 (GADD45B), GADD45B (gene 4616); experiment: LTEA_HepaRG_GADD45B: Life Technologies and Expression Analysis (LTEA) Assay for growth arrest and DNA damage 45 (GADD45B) using HepaRG (AID 2283461)
Method in brief: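 qRT-PCR read-out (Fluidigm TaqMan, housekeeping-normalized) of mRNA change in human HepaRG cells after 48 h chemical exposure; 8-point curve, top 100 uM, half-log steps, 0.5% DMSO vehicle; gain or loss fitted relative to DMSO baseline.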

[14] = read-out: ABC Transporter (ABCC3), ABCC3 (gene 8714); experiment: LTEA_HepaRG_ABCC3: Life Technologies and Expression Analysis (LTEA) Assay for ABC Transporter (ABCC3) using HepaRG (AID 2283462)
Method in brief: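 qRT-PCR read-out of ABCC3 transcript, normalized to three housekeeping genes (ACTB, GAPDH, POLR2A), after 48 h chemical exposure of human HepaRG cells. Eight half-log concentrations, highest 100 uM, in 0.5% DMSO; gain or loss fitted relative to DMSO baseline.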

[15] = read-out: Cyclin D1 (CCND1), CCND1 (gene 595); experiment: LTEA_HepaRG_CCND1: Life Technologies and Expression Analysis (LTEA) Assay for Cyclin D1 (CCND1) using HepaRG (AID 2283451)
Method in brief: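 qRT-PCR (Fluidigm 96.96 array) read-out of transcript level, housekeeping-normalized (ACTB/GAPDH/POLR2A). HepaRG cells, 48 h chemical exposure, 8-point half-log series from 100 uM, 0.5% DMSO vehicle; gain or loss relative to DMSO baseline.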

Chain of Fatty acid synthase (Homo sapiens) (P49327 whole entry, looked up): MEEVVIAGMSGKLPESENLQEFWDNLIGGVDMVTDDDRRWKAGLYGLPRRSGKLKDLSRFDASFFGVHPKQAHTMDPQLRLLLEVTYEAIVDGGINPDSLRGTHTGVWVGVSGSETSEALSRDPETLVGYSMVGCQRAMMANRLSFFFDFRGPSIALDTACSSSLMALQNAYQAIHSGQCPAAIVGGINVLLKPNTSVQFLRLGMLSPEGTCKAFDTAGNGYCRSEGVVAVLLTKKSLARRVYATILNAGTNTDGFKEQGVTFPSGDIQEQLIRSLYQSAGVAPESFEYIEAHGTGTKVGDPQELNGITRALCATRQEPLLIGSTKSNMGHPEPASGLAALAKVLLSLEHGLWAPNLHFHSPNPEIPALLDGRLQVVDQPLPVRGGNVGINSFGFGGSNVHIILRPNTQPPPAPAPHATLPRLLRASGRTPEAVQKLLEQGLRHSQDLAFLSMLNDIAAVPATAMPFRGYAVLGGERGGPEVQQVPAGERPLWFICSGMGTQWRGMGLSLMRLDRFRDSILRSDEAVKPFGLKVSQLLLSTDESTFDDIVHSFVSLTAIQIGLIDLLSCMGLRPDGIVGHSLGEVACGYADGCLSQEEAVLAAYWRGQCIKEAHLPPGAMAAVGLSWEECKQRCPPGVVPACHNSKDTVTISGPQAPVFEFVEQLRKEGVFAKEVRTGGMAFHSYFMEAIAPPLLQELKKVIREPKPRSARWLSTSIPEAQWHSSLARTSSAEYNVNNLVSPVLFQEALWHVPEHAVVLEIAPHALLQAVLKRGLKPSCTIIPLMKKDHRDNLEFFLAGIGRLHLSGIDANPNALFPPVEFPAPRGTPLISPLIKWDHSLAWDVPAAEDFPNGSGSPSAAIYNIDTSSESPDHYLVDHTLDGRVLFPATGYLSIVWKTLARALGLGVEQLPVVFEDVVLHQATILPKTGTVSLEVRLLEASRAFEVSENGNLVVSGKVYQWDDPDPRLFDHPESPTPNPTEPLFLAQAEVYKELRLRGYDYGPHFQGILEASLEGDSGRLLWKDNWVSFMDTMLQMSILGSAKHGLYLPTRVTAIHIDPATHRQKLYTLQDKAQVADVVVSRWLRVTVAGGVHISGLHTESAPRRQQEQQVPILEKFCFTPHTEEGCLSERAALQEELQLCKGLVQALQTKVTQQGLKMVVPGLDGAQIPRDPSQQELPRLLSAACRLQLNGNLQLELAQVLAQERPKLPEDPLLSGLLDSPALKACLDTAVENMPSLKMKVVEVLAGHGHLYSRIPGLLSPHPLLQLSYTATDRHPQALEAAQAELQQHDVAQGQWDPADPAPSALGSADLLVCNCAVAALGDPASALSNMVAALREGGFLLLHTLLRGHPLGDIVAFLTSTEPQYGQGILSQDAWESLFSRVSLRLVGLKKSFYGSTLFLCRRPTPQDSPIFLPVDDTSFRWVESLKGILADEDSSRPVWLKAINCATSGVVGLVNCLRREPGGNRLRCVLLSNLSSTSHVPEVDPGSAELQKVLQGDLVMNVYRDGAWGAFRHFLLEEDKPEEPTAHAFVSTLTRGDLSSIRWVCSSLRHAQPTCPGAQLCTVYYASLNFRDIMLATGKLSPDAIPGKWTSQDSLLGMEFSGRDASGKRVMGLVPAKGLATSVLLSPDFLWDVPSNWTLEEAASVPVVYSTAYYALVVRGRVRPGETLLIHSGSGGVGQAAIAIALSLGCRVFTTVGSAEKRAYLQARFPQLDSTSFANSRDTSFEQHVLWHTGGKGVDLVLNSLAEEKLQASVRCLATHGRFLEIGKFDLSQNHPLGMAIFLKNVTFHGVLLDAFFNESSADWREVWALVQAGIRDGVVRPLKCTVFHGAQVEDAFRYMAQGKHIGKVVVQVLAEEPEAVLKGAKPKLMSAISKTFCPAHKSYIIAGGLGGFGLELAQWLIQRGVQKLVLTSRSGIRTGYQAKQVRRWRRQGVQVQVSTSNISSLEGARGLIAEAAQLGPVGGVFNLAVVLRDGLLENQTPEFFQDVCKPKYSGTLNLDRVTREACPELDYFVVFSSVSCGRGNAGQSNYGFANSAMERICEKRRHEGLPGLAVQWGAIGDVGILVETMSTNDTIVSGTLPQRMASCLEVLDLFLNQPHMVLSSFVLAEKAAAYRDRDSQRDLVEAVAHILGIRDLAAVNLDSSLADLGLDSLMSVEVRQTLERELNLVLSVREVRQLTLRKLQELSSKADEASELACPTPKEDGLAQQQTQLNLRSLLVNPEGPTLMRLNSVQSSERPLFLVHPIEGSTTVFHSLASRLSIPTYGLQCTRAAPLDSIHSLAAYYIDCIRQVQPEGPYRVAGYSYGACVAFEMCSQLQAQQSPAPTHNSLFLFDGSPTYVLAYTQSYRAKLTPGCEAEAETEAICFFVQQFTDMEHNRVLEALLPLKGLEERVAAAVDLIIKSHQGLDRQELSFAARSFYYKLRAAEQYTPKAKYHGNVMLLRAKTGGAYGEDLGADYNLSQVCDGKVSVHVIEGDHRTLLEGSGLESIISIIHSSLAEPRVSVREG

| SMILES | outcome [1] | outcome [2] | outcome [3] | outcome [4] | outcome [5] | outcome [6] | AC50 [7] | outcome [8] | outcome [9] | outcome [10] | outcome [11] | outcome [12] | outcome [13] | outcome [14] | outcome [15] | outcome [7] | AC50 [11] | AC50 [13] | AC50 [2] |
| --- | --- | --- | --- | --- | --- | --- | --- | --- | --- | --- | --- | --- | --- | --- | --- | --- | --- | --- | --- |
| O=C1OC(=O)C2C3C=CC(C3)C12 (centres undefined) | inactive | inactive | inactive | inactive | inactive | inactive | 84.5 µM (active) | inactive | inactive | inactive | inactive | inactive | inactive | inactive | – | – | – | – | – |
| O=C(O)CCN(C1(C(=O)NO)CCCC1)S(=O)(=O)c1ccc(Oc2ccc(F)cc2)cc1 | inactive | inactive | inactive | inactive | inactive | inactive | 67.5 µM (active) | inactive | inactive | inactive | inactive | inactive | inactive | inactive | – | – | – | – | – |
| Cc1ccc(S(=O)(=O)O)cc1C | inactive | inactive | – | inactive | inactive | inactive | 74.3 µM (active) | inactive | – | inactive | inactive | inactive | inactive | inactive | inactive | – | – | – | – |
| COC(=O)c1ccccc1O | inactive | inactive | – | inactive | inactive | inactive | – | inactive | inactive | inactive | inactive | inactive | inactive | inactive | inactive | inactive | – | – | – |
| CC(C)CCO | – | inactive | inactive | inactive | inactive | inactive | – | inactive | – | inactive | inactive | inactive | inactive | inactive | – | inactive | – | – | – |
| CCCCC(CC)COC(=O)c1ccc(C(=O)OCC(CC)CCCC)cc1 (centres undefined) | inactive | inactive | inactive | inactive | inactive | inactive | – | inactive | inactive | inactive | inactive | inactive | inactive | inactive | – | inactive | – | – | – |
| Nc1cccc(N)c1 | inactive | inactive | inactive | inactive | inactive | inactive | 50 µM (active) | inactive | – | inactive | inactive | inactive | inactive | inactive | – | – | – | – | – |
| On1ccccc1=S | – | inactive | – | inactive | inactive | inactive | – | inactive | – | inactive | inactive | inactive | inactive | inactive | inactive | inactive | – | – | – |
| CN(C)c1ccc(N=NS(=O)(=O)O)cc1 | inactive | inactive | – | inactive | inactive | inactive | 17.9 µM (active) | inactive | inactive | inactive | – | inactive | – | inactive | – | – | 16.4 µM (active) | 31 µM (active) | – |
| COC(=O)CC(=O)OC | inactive | – | – | inactive | inactive | inactive | 50 µM (active) | inactive | inactive | inactive | inactive | inactive | inactive | inactive | inactive | – | – | – | 50 µM (active) |
| O=C(O)c1cc(N=Nc2ccc(S(=O)(=O)Nc3ccccn3)cc2)ccc1O | inactive | inactive | inactive | inactive | inactive | inactive | 35.8 µM (active) | inactive | inactive | inactive | inactive | inactive | inactive | inactive | – | – | – | – | – |
| CCCCCCCCCCCCc1ccccc1 | inactive | inactive | – | inactive | inactive | inactive | 73.7 µM (active) | inactive | – | inactive | inactive | inactive | inactive | inactive | – | – | – | – | – |
| CCOCCO | inactive | inactive | – | inactive | inactive | inactive | – | inactive | – | inactive | inactive | inactive | inactive | inactive | – | inactive | – | – | – |
| CC(O)CN(CCN(CC(C)O)CC(C)O)CC(C)O (centres undefined) | inactive | – | inactive | inactive | inactive | inactive | 50 µM (active) | inactive | – | inactive | – | inactive | inactive | inactive | – | – | 12.4 µM (active) | – | 12.4 µM (active) |
